In PubChem BioAssay (NCI):
The panel holds about 83,000 compounds, 20% with a hit somewhere; the sample as a whole holds those more often.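 Step 1: grow cells in 96-well plates. Step 2: add test compound at a single concentration. Step 3: incubate 48 h. Step 4: record percent growth.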 Activity calls are given as the source filed them. Rule for the calls: active = growth percent below 10; inactive = the rest.

test system: HL-60(TB) leukemia; test: NCI-60 one-dose screen, 48 h (100 = growth as untreated, 0 = no growth, -100 = all killed); conditions: 10 µM unless noted

| Compound | growth |
| --- | --- |
| O=c1cc(-c2ccccc2)[nH]c2ccccc12 | 45% (inactive) |
| CCOc1ccccc1/C=N\Nc1ccc(S(=O)(=O)c2ccc(N/N=C/c3ccccc3OCC)cc2)cc1 | 102% (inactive) |
| CCOC(=O)c1cn2ncnc(Oc3ccc(NC(=O)NC4CC4)c(Cl)c3)c2c1C | 83.5% (inactive) |
| Cc1cc(C)c2c(=O)[nH]c(SCC(=O)Nc3cccc(S(=O)(=O)N(C)C)c3)nc2n1 | 97.2% (inactive) |
| CC(=O)Cc1nsc(NC(=O)c2ccoc2COc2ccccc2)n1 | 98.5% (inactive) |
| O=C(/C=C/c1ccccc1)n1c(-c2ccccc2)nc2ccccc21 | 101% (inactive) |
| COc1cc(/C=N/NC(=S)NNC(=S)NC2CCCCC2)cc(OC)c1OC | 104% (inactive) |
| O=C(NCCN1CCCCC1)n1cc(-c2ccncc2)c(-c2ccc(Cl)c(O)c2)n1 | 71.1% (inactive) |
| CC1(C)C2CCC(O)(C(=O)O)C1C2 (stereo not given) | 107% (inactive) |
| O=C1Nc2ccccc2/C1=C/c1cccn1CCCCCn1c2ccccc2c(=O)c2ccccc21 | 47.6% (inactive) |
| Cc1cn(-c2nc3c(c(NCc4ccccc4)n2)COCC3)c2cccc(C(N)=O)c12 | 71.1% [0.5 µM] (inactive) |
| COC(=O)c1cc2c(n1Cc1ccccc1)-c1oncc1CCC2 | 28.9% (inactive) |
| Nc1ccc(F)c(Cl)c1F | 95.6% (inactive) |
| Nc1cccc2c1CN(C1CCC(=O)NC1=O)C2=O (stereo not given) | 105% (inactive) |
| COc1cccc(/C=C2/C(=O)N(Cc3ccco3)SC2=S)c1OC | 94.5% (inactive) |
| CC(=O)OC[C@H]1OC(Sc2sc(C(=O)c3ccc(Br)cc3)c(N)c2-c2nc3ccccc3s2)[C@H](OC(C)=O)[C@@H](OC(C)=O)[C@H]1OC(C)=O (stereo not given in full) | 105% (inactive) |
| CN(C)CC(O)c1ccc2cc(Br)c3ccccc3c2c1 (stereo not given) | 43.7% (inactive) |
| COc1ccc(C(O)c2cc3c(N)c(C(=O)Nc4cccc(Cl)c4C)sc3nc2C)cc1 (stereo not given) | -51% (active) |
| CSC(SC)=C(C#N)c1nc2ccccc2s1 | 44.6% (inactive) |
| NCCCNc1nc2ccccc2c2c(=O)c3cc(F)cc(Cl)c3sc12 | 75.5% (inactive) |

| Compound | growth |
| --- | --- |
| COc1ccc2c(c1)C(C)Cc1c(ncnc1-n1cnc3cc(C)ccc31)N2C (stereo not given) | -25.8% (active) |
| CC(C)OC(=O)NNC(=O)c1ccncc1 | 85.2% (inactive) |
| Cc1cc2nc3ccc(N=Nc4ccc(N(C)C)cc4)cc3n(-c3ccccc3)c-2cc1=N | -2.79% (active) |
| CSc1nc2ncnc(SC)c2[nH]1 | 118% (inactive) |
| CC(C)CC(NC(=O)C(CCCN=C(N)N)NC(=O)OCc1ccccc1)C(=O)NC(CNC(=O)/C=C/c1ccccc1)C(C)C (stereo not given) | 102% (inactive) |
| Oc1ccc2c(c1)CCc1ccccc1-2 | 103% (inactive) |
| O=C1/C(=C/c2ccccn2)NC(=S)N1c1ccccc1Cl | 26.9% (inactive) |
| CCOc1ccc(/C=C(\C#N)c2cc3ccccc3[nH]2)cc1 | 43.7% (inactive) |
| Cn1c(=O)c(C#N)c(-c2ccco2)n2c(S(=O)(=O)Cc3ccccc3)nnc12 | 103% (inactive) |
| Cc1cc2c3ccc(C)[n+](C)c3ccc2n1C | -5.59% (active) |
| COc1ccc2c(c1OC)CO[C@@H]2[C@H]1c2c(cc3c(c2OC)OCO3)CCN1S(=O)(=O)c1cn(C)cn1 | -0.0238% (active) |
| NC(=O)N1N=C(c2ccc(Cl)cc2)CC1c1cn(-c2ccccc2)nc1-c1ccc(Cl)cc1 (stereo not given) | 80.9% (inactive) |
| CN(C)CCCNc1nc2ccccc2c2c(=O)c3cc(F)ccc3sc12 | -43.5% (active) |
| OCCN1CCCCCCC1 | 102% (inactive) |
| CN(C)c1cccc2c(S(=O)(=O)N[C@H]3CC[C@H]4[C@@H]5CCc6cc(O)ccc6[C@H]5CC[C@]34C)cccc12 | -26.7% (active) |
| Cc1cc2c(-c3nc4ccccn4c3NC34CC5CC(CC(C5)C3)C4)c(O)c(O)cc2c(O)c1-c1c(C)cc2c(-c3nc4ccccn4c3NC34CC5CC(CC(C5)C3)C4)c(O)c(O)cc2c1O | 5.04% (active) |
| Cc1ccc(N)cc1F | 120% (inactive) |
| COc1cc2nc(Cl)nc(Nc3cccc(C(=O)/C=C/c4ccc(Cl)cc4)c3)c2cc1OC | 51.7% (inactive) |
| Cc1ccc(-c2cc(-c3ccc(C)cc3)nc(N3CCN(CCNc4ccnc5cc(Cl)ccc45)CC3)n2)cc1 | 0.0538% (active) |
| O=C1c2ccccc2C(=O)c2c1ccc(C(Br)Br)c2[N+](=O)[O-] | -37.9% (active) |
